Compound activity (PubChem BioAssay)
KAT2A inh: GCN5L2 (KAT2A) acetyltransferase inhibition; GCN5L2 HAT assay, ThioGlo1 CoA-SH fluorescence; AID 504327; Q92830; actives 0.21% (n = 390,000); Potency, µM (highest dose often 58.9 µM), for the others: at the highest dose activity change, negative = inhibition, hits mostly inhibitors; also: potency is read from the fitted curve at half-maximal effect; % is scaled to controls: 0 for no effect and ±100 for the full control effect
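Titration-based screen in which CoA formation is detected via maleimide probe ThioGlo1 (50uM) turning fluorescent on thiol reaction; substrates H3(1-25) 75uM and acetyl-CoA 70uM, GCN5L2 20nM, 20 min incubation at room temperature.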
IL-2 act: activates IL-2 in a cell-based reporter assay; AID 652025; IL-2 activation reporter assay, cell-based qHTS; stimulated with anti-CD3/CD4/CD28 beads; in transgenic mouse T cells; actives 0.065% (n = 360,000); activation, % (series mostly up to about 46 µM); in the data active = activation above about 50%; inconclusive = mostly about 30% to 49%; also: 0% is about no effect
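Using fluorescent plate cytometry, EGFP and DsRed are detected in transgenic mouse T cells stimulated 18 h at 37 degrees C with antibody-coated beads after 60 min compound pretreatment.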
RGS12 GoLoco inh: RGS12 GoLoco-Gai1 interaction inhibition; Potency, µM (highest dose often 61.6 µM), for inactives: top-dose activity, negative = inhibition, most hits filed as inhibitors; P63096; actives 0.44% (n = 230,000); AID 880; Gai1:RGS12 GoLoco peptide FP, rhodamine, 10 min; active = well fitted inhibition curve with a large enough effect, not every such curve was filed as active; inactive = no such curve, though single readings can be large or run the other way; also: potency is read from the fitted curve at half-maximal effect; % is scaled to controls: 0 for no effect and ±100 for the full control effect; nearly all actives have a fitted effect of over 30% in size
Vif-APOBEC3F blk: blocks the Vif interaction with APOBEC3F; HeLa A3F-eYFP + Vif (tagged APOBEC3F with the HIV-1 protein that degrades it), YFP fluorescence increase; Potency, µM (top dose mostly 46.1 µM), inactives show top-dose activity, negative = active; actives 0.2% (n = 390,000); AID 602313; also: potency is read from the fitted curve at half-maximal effect; % of control where 0% means no effect; nearly all actives have a fitted effect of over 65% in size
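HeLa cells stably expressing A3F-eYFP plus Vif, plated and incubated overnight at 37 deg C, then exposed to compounds overnight at 37 deg C. Blocked degradation read as raised yellow fluorescence (Ex 488/Em 500-530).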
PKM2 act: increases activity of human pyruvate kinase M2 | actives 0.34% (n = 260,000) | AID 1631 | purified PKM2, Kinase-Glo ATP luminescence, activation; response scale: 0% is enzyme alone, no compound | Potency, µM (titrated, usually from 57.5 µM), for the others: top-dose activation, hits mostly activators; also: potency is read from the fitted curve at half-maximal effect; % is scaled to controls: 0 for no effect and ±100 for the full control effect; nearly all actives have a fitted effect of over 55% in size
Target sequence (P14618 whole entry, looked up): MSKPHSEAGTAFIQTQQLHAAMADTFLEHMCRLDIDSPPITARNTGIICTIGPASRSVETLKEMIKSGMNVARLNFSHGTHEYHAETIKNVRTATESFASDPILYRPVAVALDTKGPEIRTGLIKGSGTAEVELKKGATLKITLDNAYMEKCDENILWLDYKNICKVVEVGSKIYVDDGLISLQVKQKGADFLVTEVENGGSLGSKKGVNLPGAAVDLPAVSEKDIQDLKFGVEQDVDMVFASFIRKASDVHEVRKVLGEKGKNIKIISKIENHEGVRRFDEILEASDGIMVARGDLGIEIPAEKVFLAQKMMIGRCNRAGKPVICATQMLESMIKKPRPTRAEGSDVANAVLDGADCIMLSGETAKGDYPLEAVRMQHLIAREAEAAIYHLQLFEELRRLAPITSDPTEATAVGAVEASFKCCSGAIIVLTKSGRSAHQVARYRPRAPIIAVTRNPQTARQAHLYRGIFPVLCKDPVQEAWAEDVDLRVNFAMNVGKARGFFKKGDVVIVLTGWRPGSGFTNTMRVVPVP
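Purified hPK-M2 (>95%) run at intermediate activity with 0.1 mM ADP and 0.5 mM PEP in 50 mM imidazole pH 7.2, KCl, MgCl2; 1 h room temperature. ATP formed read by Kinase-Glo luminescence; normalized to uninhibited and no-enzyme controls.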
Vif-APOBEC3G blk: inhibitors of Vif-APOBEC3G interaction | Q9HC16 | HeLa A3G-eYFP + Vif (tagged APOBEC3G with the HIV-1 protein that degrades it), YFP fluorescence, overnight | Potency, µM (top dose mostly 46.1 µM), inactives show at the top dose activity, negative = active, most hits filed as inhibitors | actives 0.076% (n = 410,000) | AID 602310; also: potency is read from the fitted curve at half-maximal effect; % is scaled to controls: 0 for no effect and ±100 for the full control effect; nearly all actives have a fitted effect of over 60% in size
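Read-out is eYFP fluorescence (Ex 488/Em 500-530) from Vif-expressing HeLa A3G-eYFP cells; more signal means A3G escaped Vif-mediated degradation. Cells plated overnight, compound pinned in, incubated overnight at 37 deg C.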
Numbers without * were called inactive; u = inconclusive; x = not tested or not shown. A selection: hits, their analogues and other compounds. The true share with any hit is near 0.77%. Unless noted, calls follow the shape of the dose curve; as a rule, active = well fitted curve in the direction sought with a large enough effect; inconclusive = small, poorly fitted or top-dose-only effect, or another doubt; inactive = no such curve, though single readings can be large; an effect the other way counts as inactive or inconclusive.

SMILES	KAT2A inh	IL-2 act	RGS12 GoLoco inh	Vif-APOBEC3F blk	PKM2 act	Vif-APOBEC3G blk
COc1ccc(C(=O)/C=C/C(=O)N(CC(=O)NC2CCCCC2)Cc2cccs2)c(O)c1	-1.9%	-0.3	4.4%	1.5%	12.6µM*	u
CCCCCCCC/C=C/CCCCCCCC(=O)NCCOP(=O)(O)O	7.08µM*	x	x	x	x	x
O=C(Nc1ccc(Cl)cc1)N1N=CCC1c1ccccc1 (centres undefined)	-1.9%	-2.9	-1.6%	5.8%	-3.9%	-4.1%
COc1ccc(S(=O)(=O)N2CCOCC2)cc1N=Nc1sc(N)nc1-c1ccccc1	-4.3%	-2.7	20.1%	1.5%	-3.6%	1.5%
O=C(O)C1C2C=CC(O2)C1C(=O)Nc1ccc(S(=O)(=O)Nc2ccccc2)cc1 (centres undefined)	-8.7%	0.8	-25.3%	-11.0%	28.2µM*	0.7%
CSc1nnc(-c2sc3cc(Cl)ccc3c2Cl)n1C	-2.6%	0.8	-4.5%	-7.9%	-1.6%	-7.3%
CCN(CC)S(=O)(=O)c1cc([N+](=O)[O-])ccc1N=Nc1c(O)[nH]c2ccccc12	-0.8%	-0.3	19.5%	12.6µM*	-4.6%	-12.8%
CC(NC(=O)COc1ccc(Oc2ccccc2)cc1)C(=O)O (centres undefined)	0.2%	1.8	-8.5%	-3.4%	-1.7%	-5.7%
CC(=O)Oc1ccc(Cn2c(C)c(C(=O)NCc3ccccc3C(F)(F)F)sc2=O)cc1	x	-0.3	x	x	x	-8.0%
Cc1noc(C)c1-c1nc(NCc2cccnc2)c2ccccc2n1	-8.0%	x	-5.7%	x	x	x
O=c1c2ccccc2sn1-c1ccc(F)cc1	2µM*	-0.8	x	-3.2%	x	-9.4%
CC(C)Oc1ccc(C(CCNCc2ccc(O)cc2)c2ccccc2)cc1 (centres undefined)	-10.7%	-2.8	x	3.4%	x	-11.6%
CC1(c2ccccc2)NC(=O)N(CC(=O)NCCC2=CCCCC2)C1=O (centres undefined)	28.2µM*	-0.6	14.5%	1.5%	-4.8%	1.4%
CC(=O)Nc1ccc(S(=O)(=O)Nc2cccn(Cc3ccc(C)cc3)c2=O)cc1	-4.7%	0.5	8.6%	9.5%	-1.9%	0.9%
O=C(COC(=O)c1ccc2ccccc2c1O)NCc1ccccc1	-2.9%	0.3	x	-18.0%	x	-11.7%
COc1ccc(COC(=O)NC2CCN(S(=O)(=O)c3ccc(OC)cc3)CC2)cc1	-9.4%	-1.3	-2.7%	-2.6%	20µM*	3.8%
Cc1cccc(S(=O)(=O)c2c(N)n(Cc3ccco3)c3nc4ccccc4nc23)c1	-19.4%	2.1	77.8%	-0.9%	22.4µM*	-25.9%
CC(C)CSC1=NSC2=NC(=O)/C(=C\c3coc4ccccc4c3=O)C(=N)N12	u	-3.6	76.7%	22.4µM*	0.8%	u
Cc1cc(C)cc(NC(=S)NC(=O)C2CC2)c1	-5.6%	-0.1	x	12.6µM*	-3.1%	0.5%
CCc1ccc(NC(=O)C2CCCN(c3nnc(C)c4c(C)n(-c5ccccc5)nc34)C2)cc1 (centres undefined)	0.4%	x	x	-8.5%	x	-1.7%
O=C(Nc1ccccc1N1CCCC1)c1cccnc1Cl	5.0%	-0.4	2.3%	2.2%	-6.4%	4.4%
O=C(COc1ccccc1)N1CCN(S(=O)(=O)c2cccs2)CC1	1.2%	5.5	-6.1%	-10.8%	7.94µM*	-1.2%
CC(=O)OC(C(=O)c1ccccc1)c1ccccc1 (centres undefined)	x	x	15.8µM*	x	x	x
CC(Sc1nc(N)c2c3c(sc2n1)CSC(C)(C)C3)C(=O)Nc1ccccc1 (centres undefined)	-4.0%	-0.5	7.0%	4.9%	7.08µM*	0.1%
CSc1nnc(C)c(/C=C/Nc2ccc(F)cc2)n1	-1.7%	-0.8	3.0%	-13.8%	4.6%	-19.8%
SMILES	KAT2A inh	IL-2 act	RGS12 GoLoco inh	Vif-APOBEC3F blk	PKM2 act	Vif-APOBEC3G blk
Cc1c(C(=O)OC2CCCCC2)[nH]c2c1C(=O)CC(c1ccccc1Cl)C2 (centres undefined)	-4.8%	x	x	-2.1%	x	u
O=[N+]([O-])c1ccc(NCCNS(=O)(=O)c2ccccc2)c(C(F)(F)F)c1	-8.5%	0.1	1.8%	4.0%	28.2µM*	-6.7%
Cc1csc(C(C#N)C(=O)c2ccc(S(=O)(=O)N3CCCC3)cc2)n1 (centres undefined)	1µM*	-3.1	62.6%	-1.0%	-2.6%	0.1%
CCc1ccc(/C=C2\CN(CC)Cc3c2nc2ccccc2c3C(=O)O)cc1	2µM*	-0.4	-21.9%	3.9%	12.6µM*	0.8%
Cc1cc2cc(C#N)c(SCC(=O)Nc3nonc3C)nc2cc1C	-3.9%	3.5	x	10µM*	x	u
N=C1/C(=C/c2coc3ccccc3c2=O)C(=O)N=C2SC(c3ccco3)=NN12	-22.7%	1.3	15.2%	u	12.6%	-1.5%
ON1C2CCCCC2N(O)C1c1ccccc1C(F)(F)F (centres undefined)	3.1%	0.3	1.3%	-6.7%	2.7%	-0.2%
NC(CCCP(=O)(O)O)C(=O)O (centres undefined)	-9.6%	x	-0.4%	x	x	x
Cc1ccc(N2C(=O)C3CC(c4ccccc4)=C4C5C=CC(C6C(=O)N(c7ccc(C)cc7)C(=O)C56)C4C3C2=O)cc1 (centres undefined)	-3.5%	0.7	5.3%	11.8%	-2.5%	-7.7%
CC1(C)C(CO)=CC(=O)C2=C1SCC(=O)N2	-3.7%	0.2	2.8%	4.7%	-0.5%	-0.6%
COCCNC(=O)COC(=O)c1[nH]c(C)c(C(C)=O)c1C	-8.0%	2.0	2.1%	-1.4%	-12.9%	-0.6%
Cc1ccc(S(=O)(=O)N(C)C)cc1NC(=O)COC(=O)CCCOc1ccccc1	-2.8%	-2.9	x	-2.6%	1.8%	2.6%
O=C1C=CC2=C3c4cc(O)c(O)cc4CC3(O)COC2=C1O (centres undefined)	x	-0.2	2.51µM*	-3.3%	x	-1.2%
COc1cccc2c1C(=O)c1c(O)c3c(c(O)c1C2=O)C[C@@](O)(C(=O)CO)C[C@@H]3OC1C[C@@H](N)[C@H](O)[C@H](C)O1 (some centres undefined)	-18.7%	x	3.55µM*	x	x	x
CCC(C)C(NC(=O)OCc1ccccc1)C(=O)OCN1C(=O)c2ccccc2C1=O (centres undefined)	-15.2%	-2.7	5.8%	9.7%	1.8%	3.7%
Cn1c2ccccc2c2cnn(CC(=O)Nc3ccccc3F)c(=O)c21	-3.7%	x	x	-17.6%	x	3.5%
Cc1nc(NCc2ccco2)[nH]c(=O)c1CCC(C)C	-1.0%	-0.1	-0.7%	-6.1%	0.7%	-1.8%
Cc1cn2c(N)c(C=C3C=C(Cl)C(=O)C(Cl)=C3)c(=O)nc2s1	-8.3%	2.1	25.9%	10µM*	-8.8%	-10.5%
C=CCNC(=S)N1CC2(C)CN(C(=S)NCC=C)CC(C)(C1)C2=O	28.2µM*	-0.1	9.8%	0.8%	1.1%	-3.9%
O=C(NCc1nnc2c(C(F)(F)F)cc(Cl)cn12)C1CCCC1	-7.1%	-0.7	x	3.7%	0.9%	4.4%
COc1ccc(NC(=O)CSc2nc3c(oc4ccccc43)c(=O)n2Cc2ccco2)cc1Cl	-3.0%	x	x	8.91µM*	x	u
COC(=O)c1[nH]c2c(c1C(=O)OC)CCc1ccccc1-2	-14.7%	-5.8	x	8.91µM*	x	-9.8%
